Source: PubChem BioAssay (EPA / NIEHS)
The source made the active and inactive calls. Rule for the calls: active = hit-call score of the fitted dose curve at least 0.9, where 1 is the maximum; inactive = score below 0.9.

These compounds were tested on Cytochrome P450 (CYP2B6), CYP2B6 (gene 1555) (assay: LTEA_HepaRG_CYP2B6: Life Technologies and Expression Analysis (LTEA) Assay for Cytochrome P450 (CYP2B6) using HepaRG (AID 2283481)). Conditions: mRNA level, 48 h; actives raise or lower the signal.
Procedure: LTEA_HepaRG is a cell based, multiplexed-readout assay that uses HepaRG, a human liver cell line, with measurements taken at 48 hours after chemical dosing on a 96-well plate.LTEA_HepaRG_CYP2B6 is one of 102 assay component(s) measured in the LTEA HepaRG cell culture assay. It is a marker of NR mediated metabolism.Data from the assay component LTEA_HepaRG_CYP2B6 was analyzed into 1 endpoint. This assay endpoint, LTEA_HepaRG_CYP2B6, was analyzed with bidirectional fitting relative to DMSO as the negative control and baseline of activity. Using a type of inducible reporter, measures of mRNA induction for gain or loss-of-signal activity can be used to understand regulation of transcription factor activity. To generalize the intended target to other relatable targets, this assay endpoint is annotated to the cyp intended target family, where the subfamily is xenobiotic metabolism.
A total of 1060 chemcials from the ToxCast library were tested in eight-point concentration-response experiments. Cell culture and cytotoxicity assays were conducted at Thermo Fisher Scientific's Custom Services facility (Madison, WI). A single lot of human HepaRG cells (Thermo Fisher Scientific, Frederick, MD) was used for the cell culture experiments. 96-well format collagen type I coated plates of human HepaRG cells were prepared using established methods. Briefly, cryopreserved HepaRG cells were thawed, plated at a density of approximately 100,000 cells/well in HepaRG Thaw, Plate, and General Purpose media (HPRG770, Thermo Fisher Scientific), and incubated for 48 hours. 0.5% DMSO was selected as vehicle control to balance the requisite need of DMSO in HepaRG cultures to maintain differentiation (for example, baseline metabolism, proportions of hepatocytes vs. cholangiocytes), while enabling further hepatic receptor pathway activation (for example, PXR and CAR) in response to chemical exposure. 48 hours after plating, the culture medium was replaced with HepaRG Serum-Free Incudtion Media. Cells were exposed to each test chemical in duplicate and maintained in CO2 incubators for another 48 hours. Chemical plates were thawed to room temperature and 200x concentrations of treatment groups were prepared. 8-point conentration-reponse curves were made with the highest exposure at 100 uM, followed by half-log dilutions, all in 0.5% DMSO. Each test plate contained variouse controls, induction positive controls (1mM phenobarbital), cytotoxicity positive controls ([…] aflatoxin B1), vehicle controls (0.5% DMSO), and total lysis controls (0.5% DMSO). Cell morphology images were taken using an Essen IncuCyte FLR automated microscope, with six 96-well plates imaged in about 24 minutes. Images were captured and exported and JPEG files. Spent culture media was transfered to black-well plates for the LDH assay, and remaining media was sorted at -80 C for later use. Cells were treated with RLT buffer and frozen until shipped for gene expression analysis. Total RNA was isolated from the cell suspension in 75 uL of Buffer RLT (Qiagen, Germantown, MD 20874) by Quintiles/Expression Analysis (Durham, NC) using a custom isolation procedure. Total RNA from each plate well was transferred to a preamplification plate. Fluidigm's 96.96 Dynamic ArrayTM (Fluidigm, Amsterdam, the Netherlands) technology was used for gene expression analyses by quantitative reverse transcription polymerase chain reaction (qRT-PCR, performed by Quintiles/Expression Analysis, Durham, NC)89. Standard TaqManTM Assays (Applied Biosystems/ThermoFisher Scientific, Foster City, CA) were used to assess the expression of 93 genes selected based on their selectivity and sensitivity to important hepatic receptors known to be modulated by environmental chemicals; importance in human hepatocyte functionality; and hepatotoxicity. […]

Row | Structure (SMILES) | AC50 | outcome
1 | CC(C)(O)c1cnn2c(-c3ccc(F)c(-c4c(F)cccc4C#N)c3)cnc2n1 | 0.705 µM (active) | –
2 | Brc1ccc(Oc2ccccc2)cc1 | 78.1 µM (active) | –
3 | CS(=O)(=O)NC(=O)c1cc(Oc2ccc(C(F)(F)F)cc2Cl)ccc1[N+](=O)[O-] | 3.63 µM (active) | –
4 | [Cl-].[Cl-].[Hg+2] | – | inactive
5 | CC(C)(C)C(O)(CCc1ccc(Cl)cc1)Cn1cncn1 (stereo not given) | 91.4 µM (active) | –
6 | CCCCCCCCn1sccc1=O | 87 µM (active) | –
7 | ClC1=C(Cl)[C@]2(Cl)[C@H]3[C@H]([C@@H]4C=C[C@H]3C4)[C@@]1(Cl)C2(Cl)Cl | 2.2 µM (active) | –
8 | ClCCOCCCl | – | inactive
9 | OCCCBr | 40.8 µM (active) | –
10 | Clc1ccc(C(c2ccc(Cl)cc2)C(Cl)Cl)cc1 | 2.87 µM (active) | –
11 | COc1cc(C=O)cc2c1[C@H](COC(N)=O)[C@]1(OC(C)=O)ON2C[C@H]2[C@@H]1N2C(C)=O | 73.4 µM (active) | –
12 | CC(C)(C)OOC(C)(C)CCC(C)(C)OOC(C)(C)C | – | inactive
13 | O=C1CCCO1 | – | inactive
14 | COC(=O)Nc1nc2ccccc2[nH]1 | 3.97 µM (active) | –
15 | COC(=O)c1ccccc1N | – | inactive
16 | Cc1ccc(N=C=O)cc1N=C=O | – | inactive
17 | C=CCc1ccc2c(c1)OCO2 | 18.4 µM (active) | –
18 | c1ccc(C2CO2)cc1 (stereo not given) | – | inactive
19 | COP(=S)(OC)SCN1C(=O)c2ccccc2C1=O | 50 µM (active) | –
20 | N#CC(Br)Br | – | inactive

Row | Structure (SMILES) | AC50 | outcome
21 | c1ccc2c(c1)-c1cccc3cccc-2c13 | 5.03 µM (active) | –
22 | Cc1cc(N=Nc2ccccc2C)ccc1N | 5.08 µM (active) | –
23 | Nc1ccc(N=Nc2ccccc2)cc1 | 13.1 µM (active) | –
24 | CCNS(=O)(=O)C(F)(F)C(F)(F)C(F)(F)C(F)(F)C(F)(F)C(F)(F)C(F)(F)C(F)(F)F | – | inactive
25 | CCN(CC)N=O | – | inactive
26 | N#CC(Br)(Br)C(N)=O | – | inactive
27 | O=[N+]([O-])c1ccc(Oc2ccc(Cl)cc2Cl)cc1 | 12.8 µM (active) | –
28 | CCOc1cccc(C2(N3CCN(c4ccccc4)CC3)CCC(C)CC2)c1 (stereo not given) | 30.8 µM (active) | –
29 | CC(C)COC(=O)c1ccccc1C(=O)OCC(C)C | – | inactive
30 | O=C(N[C@H](c1ccccc1)[C@@H]1CN2CCC1CC2)c1c(Cl)ccc(C(F)(F)F)c1Cl | 42 µM (active) | –
31 | CN(C)[C@@H]1C(=O)C(C(N)=O)=C(O)[C@@]2(O)C(=O)C3=C(O)c4c(O)cccc4[C@@](C)(O)[C@H]3C[C@@H]12 | – | inactive
32 | O=C(Oc1ccc(Br)cc1)N1CCN2CCC1CC2 | 6.42 µM (active) | –
33 | CO[C@@H]1[C@H](OC(=O)NC(=O)CCl)CC[C@]2(CO2)[C@H]1[C@@]1(C)O[C@@H]1CC=C(C)C | 0.0683 µM (active) | –
34 | CN(C)C(=O)Nc1ccc(Cl)cc1 | 22.5 µM (active) | –
35 | O=C(O)C1C2CCC(O2)C1C(=O)O (stereo not given) | 77.7 µM (active) | –
36 | CCN(CC)CCO | – | inactive
37 | Nc1ccc(Oc2ccc(N)cc2)cc1 | 67 µM (active) | –
38 | c1ccc(NNc2ccccc2)cc1 | 5.26 µM (active) | –
39 | CC(C)N(Cc1ccccc1)C(=O)C(C)(C)C | 2.31 µM (active) | –
40 | Cc1ccc(N)cc1 | 16.5 µM (active) | –
